# This is a sample that favours compounds with a hit; in the whole collection about 1.8% have one here.
# VDR inh: Inhibitors of the vitamin D receptor (VDR): qHTS; Potency, µM, for the others: max response, negative = inhibition, usual class: inhibitors; 0.93% of 400,000 active; Vitamin D3 receptor (Homo sapiens), P11473; VDR-SRC2-3 peptide fluorescence polarization, 2 h; AID 504847, 2011; further: on the % scale 0 is the no-effect control and ±100 the full control effect
#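 Two reagent solutions held at 4 deg C in the dark were dispensed, compounds pinned at 23 nl, and the mixture incubated 2 h at room temperature. Read-out: fluorescence polarization of VDR–SRC2-3 peptide binding.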
# TrxR1 substrate: qHTS Assay for Substrates of Mammalian Selenoprotein Thioredoxin Reductase 1 (TrxR1): qHTS. purified TrxR1 substrate turnover, NADPH consumption readout. Potency, µM (doses to about 114 µM), for inactives: at the highest dose activity change, negative = substrate turnover. 0.01% of 390,000 active. AID 588456, 2011; further: on the % scale 0 is the no-effect control and ±100 the full control effect; nearly all actives have a fitted effect of over 50% in size
#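 Rat TrxR1, dispensed at 90 nM, was prereduced with 400 uM NADPH (final) for 5 min at ~22 deg C, then incubated with compound 15 min before 400 uM selenite. A first-read NADPH fluorescence drop versus no-compound background flagged substrates.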
# Vif-APOBEC3G blk: qHTS for Inhibitors of Vif-A3G Interactions: qHTS. 0.076% of 410,000 active. AID 602310, 2012. DNA dC->dU-editing enzyme APOBEC-3G (Homo sapiens), Q9HC16. Potency, µM (doses to about 46.1 µM), inactives show at the highest dose activity, negative = active, most hits filed as inhibitors. HeLa A3G-eYFP + Vif (tagged APOBEC3G with the HIV-1 protein that degrades it), YFP fluorescence, overnight; further: on the % scale 0 is the no-effect control and ±100 the full control effect; nearly all actives have a fitted effect of over 60% in size
# Target sequence (Q9HC16 whole entry, looked up): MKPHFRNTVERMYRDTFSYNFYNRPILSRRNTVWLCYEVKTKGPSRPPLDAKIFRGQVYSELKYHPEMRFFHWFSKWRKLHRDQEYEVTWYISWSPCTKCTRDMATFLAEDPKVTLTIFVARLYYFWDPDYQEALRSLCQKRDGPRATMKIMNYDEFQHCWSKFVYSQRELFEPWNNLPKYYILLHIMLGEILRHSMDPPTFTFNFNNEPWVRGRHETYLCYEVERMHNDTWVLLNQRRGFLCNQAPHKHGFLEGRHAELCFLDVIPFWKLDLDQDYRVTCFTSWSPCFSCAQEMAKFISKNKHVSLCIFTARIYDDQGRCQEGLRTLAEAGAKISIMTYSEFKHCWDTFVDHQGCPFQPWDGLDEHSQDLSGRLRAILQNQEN
#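 Read-out is eYFP fluorescence (Ex 488/Em 500-530) from Vif-expressing HeLa A3G-eYFP cells; more signal means A3G escaped Vif-mediated degradation. Cells plated overnight, compound pinned in, incubated overnight at 37 deg C.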
# TrxR1 inh: qHTS Assay for Inhibitors of Mammalian Selenoprotein Thioredoxin Reductase 1 (TrxR1): qHTS. Thioredoxin reductase 1, cytoplasmic (Rattus norvegicus), O89049. recombinant rTrxR1, NADPH fluorescence consumption, selenite substrate. Potency, µM (titrated, usually from 114 µM), for inactives: at the top dose activity change, negative = inhibition, most hits filed as inhibitors. 1% of 390,000 active; further: on the % scale 0 is the no-effect control and ±100 the full control effect; nearly all actives have a fitted effect of over 65% in size
#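 Rat TrxR1 (90 nM in the dispensed reagent) was pre-reduced with 400 uM NADPH for 5 min at room temperature, then incubated with compound for 15 min. After 400 uM selenite was added, NADPH fluorescence (Ex 340/Em 450 nm) was followed for 8 min.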
# Vif-A3F inh: qHTS for Inhibitors of Vif-A3F Interactions: qHTS; HeLa A3F-eYFP + Vif (tagged APOBEC3F with the HIV-1 protein that degrades it), YFP fluorescence increase; Potency, µM (highest dose often 46.1 µM), without a hit: at the highest dose activity, negative = active; 0.2% of 390,000 active; AID 602313, 2012; further: % of control where 0% means no effect; nearly all actives have a fitted effect of over 65% in size
#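 Fluorescence increase (Ex 488/Em 500-530) after overnight compound treatment at 37 deg C flags inhibition of Vif-driven A3F-eYFP loss in stable HeLa A3F-eYFP/Vif cells seeded overnight beforehand.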
# An asterisk follows results filed as active; ? = inconclusive; / = no result shown; ! = repeats disagree; [ ] = another dose, or the depositor's remark. The call rests on the fitted dose curve; in most records, active means well fitted curve in the direction sought with a large enough effect; inconclusive means small, poorly fitted or top-dose-only effect, or another doubt; inactive means no such curve, though single readings can be large; an effect the other way counts as inactive or inconclusive. Potency means the concentration at half of the fitted maximal effect.
SMILES,VDR inh,TrxR1 substrate,Vif-APOBEC3G blk,TrxR1 inh,Vif-A3F inh
COc1cc2c(cc1OC)C(COc1ccc(F)cc1)N(C(=O)c1cccc(F)c1)CC2 (centres undefined),9.9%,-0.9%[57.1 µM],0.1%,13.4%[57.1 µM],-0.9%
COc1ccc(NC(=O)C(c2ccccn2)N(C(C)=O)c2ccc(C)cc2)cc1 (centres undefined),-3.1%,-8.9%,0.2%,-15.6%,-0.9%
Cc1ccc(NC(=O)c2ccc(Cl)c(N3C(=O)C=CC3=O)c2)cc1,17.8µM*,13.1%[57.1 µM],-20.4%,?,-9.2%
CC1(C)C(=O)C=C[C@@]2(C)C1C=C[C@@]1(C)C2CC[C@@]2(C)C(c3ccoc3)OC(=O)C3OC312 (some centres undefined),3.55µM*,/,/,/,/
CCn1c(SCC(=O)c2c[nH]c3ccccc23)nnc1-c1cccs1,4.7%,-4.6%,11.2µM*,-6.2%,22.4µM*
CCc1[nH]nc2c1C(Cc1ccccc1)C(C#N)=C(N)O2 (centres undefined),2.1%,-2.0%,0.8%,?,-13.6%
Cc1ccc(S(=O)(=O)c2nc(S(C)(=O)=O)sc2N2CCC(C)CC2)cc1,-14.7%,5.0%,0.0%,12.6µM*,-13.0%
O=C1C=CC(=O)c2c(O)c(N3CCN(CCOCCO)CC3)c(Br)c(O)c21,?,?,7.1%,?,-5.2%
COc1cccc(/C=C2/C(=O)NN(c3ccccc3)C2=O)c1,?,-5.7%,-3.1%,-72.0%,?
Cc1ccc(CNC(=O)CSc2ncn[nH]2)cc1,7.6%,-2.2%,-8.9%,8.7%,-2.9%
Cc1cc(C)c(NC(=O)c2sc3nc(C)cc(C)c3c2NC(=O)c2ccccc2)c(C)c1,-1.4%,4.3%[11.4 µM],5.7%,9.5%,4.7%
CC(=O)Nc1ccc(SCCN2CCN(CCc3ccccc3)CCC2=O)cc1,17.8µM*,-23.7%,?,128.3%,/
Cc1cnc2ccccc2c1/C=C/c1ccc(N(C)C)cc1,/,-0.8%,-14.6%,11.2%,/
O=C1C=CC2=C3c4cc(O)c(O)cc4CC3(O)COC2=C1O (centres undefined),?,2.6%,-1.2%,15.8µM*,-3.3%
COc1ccc(-c2ccc(CCC(=O)O)o2)cc1,?,11.5%[57.1 µM],-1.5%,17.8µM*,?
C[n+]1c(/C=C/c2ccnc3ccccc23)cc(/C=C/c2ccnc3ccccc23)c2ccccc21,/,-11.9%,9.9%,?,/
CC(=O)N/N=C(\C)c1cccc(C(F)(F)F)c1,9.0%,-18.1%[57.1 µM],-0.2%,4.4%[57.1 µM],-3.9%
CO/N=C(/C(=O)N[C@@H]1C(=O)N2C(C(=O)O)=CCS[C@H]12)c1csc(N)n1,35.5µM*,/,/,/,/
CCOC(=O)C1=NN(N=O)C2(CC(=O)N(c3cc(C)cc(C)c3)C2=O)C1 (centres undefined),-5.7%,3.4%[57.1 µM],0.8%,15.8µM*,0.0%
Cc1sc2ccccc2[n+]1CC(=O)c1ccccc1,28.2µM*,-5.1%,-2.3%,-6.0%,-11.7%
OCc1ccccc1CNCc1ccccc1,-1.2%,11.9%,1.2%,22.4%,-5.0%
CCNc1ccc(Br)cc(C(=O)/C=C/c2ccccc2Cl)c1=O,28.2µM*,-3.8%,10µM*,?,?
CCCCCCCCCCCCC/C=C/[C@@H](O)[C@H](CO)NC(C)=O,7.5%,/,/,/,/
CCc1cccc(CC)c1NC(=O)CSc1nnc(C2CC2)n1C,89.1µM*,-1.0%,1.6%,17.8%,-6.3%
N#CCCn1cc(C=C(C#N)C#N)c(-c2ccc(-c3ccccc3)cc2)n1,-26.0%,15.5%,?,79.4µM*,-17.4%
SMILES,VDR inh,TrxR1 substrate,Vif-APOBEC3G blk,TrxR1 inh,Vif-A3F inh
CCOc1ccccc1C(=O)Oc1c(S(=O)(=O)c2ccc(C)cc2)c(C)nn1-c1ccccc1,-15.9%,8.5%,?,22.8%,-19.4%
Cc1cccc(NC(=S)NCC23C=CC(O2)C2C(=O)N(c4ccc(Cl)cc4)C(=O)C23)c1 (centres undefined),?,-1.4%,-1.8%,7.94µM*,?
CN1/C(=C/C(=O)c2nc(S(C)(=O)=O)ncc2Cl)C(C)(C)c2ccccc21,50.1µM*,-9.1%,?,50.1µM*,-29.6%
COc1ccc(S(=O)(=O)NCC(c2ccco2)S(=O)(=O)c2cccs2)cc1OC (centres undefined),-0.6%,-2.2%[57.1 µM],11.1%,?,-1.8%
COc1ccc(CCn2c3c(c(=O)[nH]c2=S)CN(c2ccccc2)CN3)cc1OC,-4.9%,4.7%,/,-10.4%,/
COc1ccc(C2NC(=O)C(C#N)=C(S)N2c2ccc(C)cc2)cc1OC (centres undefined),31.6µM*,-8.3%,3.8%,-7.7%,-30.0%
COc1ccc(C(=O)C[n+]2ccc(Cl)c3ccc(Cl)cc32)cc1,/,-3.7%,3.9%,-27.1%,/
O=C(O)c1ccc(N2C(=O)CC(SC(=Nc3ccccc3)Nc3ccccc3)C2=O)cc1 (centres undefined),-3.3%,-6.7%,0.3%,-7.3%,4.0%
CC1SC(=S)N(c2ccc(N(C)C)cc2)C1=O (centres undefined),31.6µM*,3.0%,-4.7%,11.8%,?
O=C(NCc1ccccc1)c1ccc(-c2ccccc2C(F)(F)F)o1,112µM*!,-1.5%,2.8%,?,-3.2%
COc1ccc(-c2cnc3c(NC=O)cc(-c4ccccc4)cn23)cc1OC,/,/,1.78µM*,/,/
O=C(/C=C/c1ccco1)NC(=S)Nc1cccc([N+](=O)[O-])c1,-13.5%,-2.3%[57.1 µM],?,20µM*,-1.6%
CC(=O)Oc1ccc(C(=O)[C@H]2[C@H]3C(=O)N(c4ccc(C)cc4)C(=O)[C@H]3[C@@H]3C=CC=NN32)cc1,-17.0%,-10.4%,0.0%,?,9.2%
O=C(N/N=C/c1ccco1)c1cccc(N2Cc3ccccc3C2)c1,?,2.5%,-6.1%,50.1µM*,-1.4%
Cc1cc(NC(c2nnc(-c3ccccc3)o2)c2ccccc2F)ccc1Br (centres undefined),9.8%,-1.3%,-15.0%,7.0%,-3.8%
CN(C)NC(=S)Nc1cccc(C(F)(F)F)c1,-1.2%,7.3%[57.1 µM],-3.2%,9.4%[57.1 µM],10.0%
COc1ccc(N=Cc2oc3ccc4ccccc4c3c2O)cc1,4.5%,1.6%[57.1 µM],8.91µM*,6.0%[57.1 µM],7.94µM*
CC(=O)c1nnn(-c2nc(C#N)nc(N3CCOCC3)n2)c1C,3.7%,-6.1%[0.0914 µM],1.7%,-4.4%,/
Cc1nc(C#N)c(N/N=C/c2c(F)cccc2Cl)o1,79.4µM*,-9.7%,4.2%,?,-12.1%
O=C1c2ccccc2C(=O)c2c(O)ccc(O)c21,44.7µM*,/,/,/,/
